These results are taken from PubChem BioAssay (Tox21).

Results filed as inconclusive are left out. The source made the active and inactive calls. Calls come from the whole dose curve; as a rule, active = well fitted cell-killing curve with a large enough effect in the repeat runs; inconclusive = weak or mixed curves; inactive = flat fitted curve, though single readings scatter.

The test is described as follows: qHTS RealTime-Glo MT Cell Viability Assay in HepG2 cells - 8 hour (AID 1224873). Note: nearly all actives have a fitted effect of over 55% in size. As to conditions: RealTime-Glo luminescence; series mostly up to 76.8 µM. The source says: National Center for Advancing Translational Sciences [NCATS]
NIH Chemical Genomics Center [NCGC]
U.S. Environmental Protection Agency [EPA]
National Institutes of Environmental Health Sciences [NIEHS]
National Toxicology Program [NTP]
U.S. Food and Drug Administration [FDA]
Measure of cell viability is critical in the cell-base assay. Analysis of cell viability is necessary for the characterization of cell responses to cytotoxic drugs and environmental stress. A RealTime-Glo MT Cell Viability Assay to monitor cell viability in real time of continues cell culture during 40 hours of compound treatment was used to screen Tox21 10K library compounds in HepG2 cells. The RealTime-Glo MT Cell Viability Assay is a nonlytic, homogeneous, bioluminescent method to measure cell viability in real time using a simple, plate-based method. The assay involves adding NanoLuc luciferase and a cell-permeant prosubstrate to cells in culture. Viable cells reduce the proprietary prosubstrate to generate a substrate for NanoLuc luciferase. This substrate diffuses from cells into the surrounding culture medium, where it is rapidly used by the NanoLuc Enzyme to produce a luminescent signal. The signal correlates with the number of viable cells, making the assay well suited for cytotoxicity studies.
Tox21 Assay Protocol Summary:
The mixture of HepG2 cell suspension and reagents were dispensed at 600cells/6 ul/well in 1536-well tissue culture treated black solid bottom plates using a Multidrop dispenser. After the assay plates were incubated at a 37 C/5% CO2 incubator for 5 hours, 23 nL of compounds dissolved in DMSO, positive and negative controls was transferred to the assay plate by a pintool work station. The plates were incubated at 37 C for 40 hours. The luminescence intensity were measured at 0h, 8h, 16h, 24h, 32h and 40h time points using ViewLux plate reader during compound treatment.
Consider `NS(=O)(=O)c1ccc(Cl)c(S(N)(=O)=O)c1`, for which the result was inactive.

In the case of `Cc1oc(=O)oc1CN1CCN(c2cc3c(cc2F)c(=O)c(C(=O)O)c2n3C(C)S2)CC1` (stereo not given), the result was inactive.

On to `CN(C)CCOCCN(C)CCO`, for which the call was inactive.

As to `CCOC(=O)CCCCCCCCC(=O)OCC`, the compound was classed as inactive.

`Cc1ccccc1C`: the compound was called inactive.

Take `CCCCOC(=O)C(=O)OCCCC`: the result was inactive.

Take `CCCCC/C=C/CC(=O)OC`: the call was inactive.

`C=CCOc1c(Br)cc(Br)cc1Br`: the result was inactive.

On to `CCCCCCCCCCCCC`, for which the result was inactive.

As for `CCN(CCO)c1cccc(C)c1`, the compound was classed as inactive.

Regarding `CCN(CCC#N)c1ccccc1`, the compound was called inactive.

On to `CNC(=O)NC`, for which the call was inactive.

With `CCCCCCCCC(=O)OCC`, the outcome was inactive.

`CC(C)CCCCCCOC(=O)C1CCCCC1C(=O)OCCCCCCC(C)C` (stereo not given): the call was inactive.

In the case of `COc1ccc(/C=N/NC(=O)c2ccncc2)cc1OC`, the outcome was inactive.

On to `CCCCCCCCCCCCCCCCCCN(C)C`, for which the compound was called inactive.

As for `CC(=O)Nc1ncc([N+](=O)[O-])s1`, the outcome was inactive.

Regarding `COc1cc(C=O)ccc1OC(=O)C(C)C`, the call was inactive.

Regarding `CNC(=O)C(c1ccccc1)c1ccccc1`, the compound was classed as inactive.

In the case of `COc1ccc(N=Nc2cc(C)c(N=Nc3ccc(S(=O)(=O)O)cc3)cc2OC)cc1`, the result was inactive.

`C=C(C)C(=O)OC1CC(C)CC(C)(C)C1` (stereo not given): the call was inactive.

Turning to `C=C[Si](C)(C)O[Si](C)(C)C=C`, the compound was classed as inactive.

With `Cc1c(C(C)C)c(=O)n(-c2ccccc2)n1C`, the compound was classed as inactive.

Turning to `NCCc1ccn[nH]1`, the compound was classed as inactive.

Take `Nc1ccnc(=O)[nH]1`: the call was inactive.

Regarding `CC(=O)/C=C/c1ccco1`, the result was inactive.

Turning to `C[Si]1(C)N[Si](C)(C)N[Si](C)(C)N1`, the call was inactive.

For `CC(C)COC(=O)/C=C/c1ccccc1`, the compound was classed as inactive.

For `Nc1ccc(S(=O)(=O)Nc2ccccn2)cc1`, the outcome was inactive.

With `CC(C)C(=O)c1ccccc1`, the outcome was inactive.

With `CCCCC(CC)CNC(=O)CC(C)OC(=O)CCC(=O)O` (stereo not given), the compound was classed as inactive.

Consider `CC(=O)Nc1ccc(C)cc1`, for which the outcome was inactive.

For the compound `O=C(Oc1ccccc1C(=O)O)c1ccccc1O`, the compound was called inactive.

`C=COCCOCCOC=C`: the result was inactive.

`CCCOCCOCCOCCO`: the compound was called inactive.

For the compound `SCCSCCS`, the result was inactive.

Turning to `CO[Si](CCCCl)(OC)OC`, the compound was classed as inactive.

As for `CCC1COC(=O)O1` (stereo not given), the compound was classed as inactive.

`OC(CCN1CCCCC1)(c1ccccc1)c1ccccc1`: the call was inactive.

As for `CCOC(=O)CC#N`, the compound was classed as inactive.
